Reference: PubChem BioAssay AID504329 (Southern Research Specialized Biocontainment Screening …, 2011)
In all, about 340,000 compounds went through this assay and about 1,000 (0.29%) were called active. Cut-off read from the data, not from the text of the source: inconclusive = inhibition above about 27% without an active follow-up result; inactive = below that. A selection follows. Entries with a potency or affinity are not part of this list.

Test: H1N1 influenza NS1A inhibitors, functional cell based assay (AID 504329)
Settings: percent inhibition, at 12.5 µM, active compounds read high
With `Cn1c(=Nc2ccccc2)sc2ccccc21` the inhibition was 9.39% (inactive).
For `COc1ccc(N=c2sc3ccccc3n2C)cc1`, the inhibition was 1.52% (inactive).
In the case of `O=C(COC(=O)/C=C/c1cccc(Cl)c1)NC1CCCC1`, the inhibition is reported as -4.83% (inactive).
In the case of `CC(C)(C)c1ccc(-c2n[nH]c(=S)n2CC2CCCO2)cc1` (stereo not drawn), the inhibition is reported as 3.44% (inactive).
For `O=C/C=C/c1ccccc1`, the inhibition was 2.7% (inactive).
For `Cc1ccc(C2=NOC(=O)/C2=C\C=C\c2ccccc2)cc1`, the inhibition was -3.38% (inactive).
For `CC1=C(C)N(C)[C@H](c2ccccc2Br)[C@H](O)C1=O`, the inhibition was -9.31% (inactive).
In the case of `O=C(CSc1nnc(-c2cccnc2)n1Cc1ccccc1)N1CCOCC1`, the inhibition is reported as 0.45% (inactive).
In the case of `Cc1nc2ncccn2c1-c1csc(Nc2ccc(O)cc2)n1`, the inhibition is reported as 5.22% (inactive).
For `Cc1ccc(Nc2nc(-c3c(C)nc4ncccn34)cs2)cc1`, the inhibition was -0.31% (inactive).
For `S=C(NCc1ccco1)Nc1ccc(Cl)cc1Cl`, the inhibition was 0.07% (inactive).
In the case of `Cc1nc2ccccc2c(=O)n1CCCN1CCOCC1`, the inhibition is reported as -0.85% (inactive).
In the case of `N=c1n(CCN2CCOCC2)c2ccccc2n1CC(=O)c1cccc([N+](=O)[O-])c1`, the inhibition is reported as 0.36% (inactive).
With `O=c1[nH]c(-c2ccccn2)nc2sc(-c3ccccc3)cc12` the inhibition was 1.57% (inactive).
In the case of `CCc1cc2c(=O)[nH]c(-c3ccncc3)nc2s1`, the inhibition is reported as -1.62% (inactive).
In the case of `COC(=O)c1cc(NS(=O)(=O)c2ccc(NC(C)=O)cc2)ccc1Cl`, the inhibition is reported as 10.8% (inactive).
In the case of `O=C(NCCCN1CCOCC1)C(=O)N/N=C/c1ccccc1Cl`, the inhibition is reported as -2.62% (inactive).
In the case of `S=C(NCCN1CCOCC1)N/N=C/c1ccccc1`, the inhibition is reported as 4.1% (inactive).
In the case of `O=C(NCCCN1CCOCC1)C(=O)N/N=C/c1cccc2ccccc12`, the inhibition is reported as -23.6% (inactive).
In the case of `Oc1cccc(/C=N/NC(=S)NCCN2CCOCC2)c1O`, the inhibition is reported as -11.6% (inactive).
With `COc1cc(/C=N/NC(=S)NCCN2CCOCC2)cc(OC)c1OC` the inhibition was -0.84% (inactive).
In the case of `COc1cc(/C=N/NC(=S)NCCN2CCOCC2)ccc1O`, the inhibition is reported as -6.09% (inactive).
For `CCCCNC(=S)N/N=C/c1cccc(OCC)c1O`, the inhibition was -0.5% (inactive).
In the case of `COc1cc(OC)c(OC)cc1/C=N/NC(=S)NCCN1CCOCC1`, the inhibition is reported as -3.02% (inactive).
In the case of `N#C/C(=C\Nc1ccc(Cl)cc1)S(=O)(=O)c1ccccn1`, the inhibition is reported as -7.92% (inactive).
In the case of `Cc1ccc2nc(SCC(=O)Nc3cccc([N+](=O)[O-])c3)[nH]c2c1`, the inhibition is reported as 4.1% (inactive).
For `CCOC(=O)C1=C(C)C(c2ccccc2O)NC(=O)N1` (stereo not drawn), the inhibition was -4.1% (inactive).
In the case of `CCCOc1ccc(-c2nc(OCC)c3ccccc3n2)cc1`, the inhibition is reported as -12.4% (inactive).
For `COc1cc2c(cc1OC)C(c1ccsc1)CC(=O)N2` (stereo not drawn), the inhibition was 2.33% (inactive).
For `O=C(O)c1ccccc1Nc1ccnc(Cl)n1`, the inhibition was 4.77% (inactive).
With `O=C(O)c1ccccc1Nc1ccccc1C(=O)O` the inhibition was 5.1% (inactive).
In the case of `CCOC(=O)N1CCC(=C(C#N)C(=O)Nc2cc(OC)ccc2OC)CC1`, the inhibition is reported as 7.42% (inactive).
With `O=C(CSc1n[nH]c(-c2ccco2)n1)Nc1ccccc1F` the inhibition was 2.4% (inactive).
With `O=C(CSc1n[nH]c(-c2ccncc2)n1)Nc1ccccc1` the inhibition was -1.24% (inactive).
With `Cc1nc(SCC(=O)Nc2cccc(Cl)c2)n[nH]1` the inhibition was -19.4% (inactive).
With `COc1ccccc1NC(=O)CSc1n[nH]c(-c2cccnc2)n1` the inhibition was 2.96% (inactive).
In the case of `O=C(CSc1n[nH]c(-c2cccnc2)n1)Nc1cccc(Cl)c1`, the inhibition is reported as 0.29% (inactive).
With `COc1ccccc1NC(=O)CSc1n[nH]c(-c2ccco2)n1` the inhibition was -13% (inactive).
For `O=C(CSc1n[nH]c(-c2cccnc2)n1)Nc1ccccc1`, the inhibition was -8.39% (inactive).
With `COc1ccccc1-c1nc(SCC(=O)Nc2ccccc2F)n[nH]1` the inhibition was -2.78% (inactive).
With `CCOC(=O)c1c(C)[nH]c(C)c1S(=O)(=O)N(C)CC(=O)Nc1ccccc1F` the inhibition was -8.93% (inactive).
With `COc1ccc(OC2C(=O)N(CCc3ccc(OC)c(OC)c3)C2c2ccc3c(c2)OCO3)cc1` (stereo not drawn) the inhibition was 22.8% (inactive).
With `Cc1cc(C)cc(OCC(O)Cn2nc(C)cc2C)c1` (stereo not drawn) the inhibition was -5.82% (inactive).
With `CC(C)Cc1nc(Cl)c(C#N)c2c1CCCC2` the inhibition was 0.11% (inactive).
For `COCC1CCN(C(=O)C2CCC(=O)N(C3CCCCCC3)C2)CC1` (stereo not drawn), the inhibition was 8.12% (inactive).
In the case of `COC(=O)CN1C(=O)Nc2ccc(Cl)cc2C1c1ccccc1` (stereo not drawn), the inhibition is reported as 4.9% (inactive).
In the case of `CC(=O)c1nn(-c2cccc(C)c2)cc1C(=O)c1cccc(Br)c1`, the inhibition is reported as 2.16% (inactive).
With `O=C(Nc1ccc(F)cc1)c1ccc(CSc2ccc(Cl)cc2)o1` the inhibition was -1.55% (inactive).
In the case of `C=CCn1c(SCC(=O)C(C)(C)C)nnc1-c1ccccn1`, the inhibition is reported as -6.69% (inactive).
In the case of `COc1ccccc1N1CCN(S(=O)(=O)c2c(C(=O)N3CCOCC3)c(C)n(C)c2C)CC1`, the inhibition is reported as 6.32% (inactive).
With `CCCCCOc1ccc(C(O)C(CN2CCOCC2)c2ccccc2)cc1` (stereo not drawn) the inhibition was -5.3% (inactive).
With `C[C@H](CO)N1C[C@H](C)[C@@H](CN(C)Cc2ccncc2)Oc2c(NS(=O)(=O)c3ccccc3)cccc2C1=O` the inhibition was -17% (inactive).
For `O=C(CSc1n[nH]c(-c2ccncc2)n1)Nc1ccc(F)cc1`, the inhibition was 0.02% (inactive).
For `COc1ccc(NC(=O)CSc2ccccn2)cc1`, the inhibition was 4.92% (inactive).
In the case of `Cc1ccc(C)c(NC(=O)CSc2n[nH]c(-c3ccncc3)n2)c1`, the inhibition is reported as -3.36% (inactive).
In the case of `COc1ccc(NC(=O)CSc2n[nH]c(-c3ccco3)n2)cc1`, the inhibition is reported as -5.29% (inactive).
For `Cc1ccccc1NC(=O)CSc1n[nH]c(-c2ccccn2)n1`, the inhibition was -5.83% (inactive).
With `O=C(CSc1n[nH]c(-c2ccncc2)n1)Nc1ccc(Cl)cc1` the inhibition was -0.89% (inactive).
For `O=C(CSc1n[nH]c(-c2ccco2)n1)Nc1ccc(F)cc1`, the inhibition was 7.45% (inactive).
In the case of `O=C(CSc1n[nH]c(-c2cccnc2)n1)Nc1ccc(Cl)cc1`, the inhibition is reported as 2.6% (inactive).
In the case of `C[C@@H](NC(=O)Cn1cnc2c(NCc3ccccc3)ncnc21)c1cccc2ccccc12`, the inhibition is reported as -9.17% (inactive).
In the case of `CCN(CC(=O)Nc1ccccc1C(F)(F)F)C(=O)CCS(=O)(=O)c1ccc(Cl)cc1`, the inhibition is reported as -2.32% (inactive).
For `CC(C)CN(C(=O)CN(C)CC(=O)Nc1ccc(Cl)c(C(F)(F)F)c1)c1c(N)n(CC(C)C)c(=O)[nH]c1=O`, the inhibition was -3.46% (inactive).
